According to PubChem BioAssay (NCI):
This is part of a sample that, as a whole, favours compounds with a hit. Of some 83,000 tested, about 20% had one in any assay.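 Method: cells in 96-well plates; compound added at one concentration; 48 h incubation; percent growth measured; values under 10 scored active.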 Unmarked numbers belong to inactive results. Activity calls are given as the source filed them.

Assays:
Assay in all cases: NCI-60 one-dose screen, 48 h (100 = growth as untreated, 0 = no growth, -100 = all killed)
Settings in all cases: 10 µM unless noted
NCI-H23 lung = test system: NCI-H23 lung
NCI-H226 lung = test system: NCI-H226 lung
NCI-H322M lung = test system: NCI-H322M lung
HOP-62 NSCLC = test system: HOP-62 NSCLC
NCI-H460 lung = test system: NCI-H460 lung
HOP-92 NSCLC = test system: HOP-92 NSCLC
NCI-H522 lung = test system: NCI-H522 lung
A549/ATCC NSCLC = test system: A549/ATCC NSCLC
786-0 renal = test system: 786-0 renal
COLO 205 colon = test system: COLO 205 colon

SMILES | growth (NCI-H23 lung) | growth (NCI-H226 lung) | growth (NCI-H322M lung) | growth (HOP-62 NSCLC) | growth (NCI-H460 lung) | growth (HOP-92 NSCLC) | growth (NCI-H522 lung) | growth (A549/ATCC NSCLC) | growth (786-0 renal) | growth (COLO 205 colon)
COc1ccc(C(=O)c2cc(OC)c(OC)c(OC)c2)cc1/C=C/C(=O)c1ccc(F)cc1 | 79.7% | 90.4% | 85.5% | 95.5% | 92.9% | 69.2% | 18.5% | 90.7% | 77.4% | 79.3%
CC/C=C\C[C@H]1C/C=C2/C(=O)C=C[C@@H]2C/C=C\CCCC(=O)O1 | -12.5% (active) | -54.8% (active) | 16.7% | 44.2% | -33.7% (active) | -36.6% (active) | -45.1% (active) | -25.2% (active) | -79.9% (active) | -13.1% (active)
COC(=O)[C@@H](NC(=O)[C@@H](OC)[C@@H]1Cc2cc3cc(OC4CC(OC5CC(O)C(O)C(C)O5)C(O)C(C)O4)c(C)c(O)c3c(O)c2C(=O)[C@H]1OC1CC(OC2CC(OC3CC(C)(O)C(O)C(C)O3)C(O)C(C)O2)C(O)C(C)O1)C(C)C (stereo partly drawn) | -6.89% (active) | -23.4% (active) | 24.8% | 6.44% (active) | -6.19% (active) | -18.9% (active) | -20% (active) | 7.37% (active) | -21.2% (active) | 13.8%
Nc1ncnc2c1c(-c1cccc(OCc3ccccc3)c1)cn2C1CC(CN2CCC2)C1 (stereo not drawn) | 33.6% | 40.1% | 42.9% | -29.5% (active) | 21.9% | -21% (active) | -23.6% (active) | 4.8% (active) | -70.4% (active) | -66.7% (active)
CCN(CC)C(=O)C[N+](C)(C)CCOC(c1ccccc1)c1ccccc1 | 95.2% | 102% | 104% | 103% | 109% | 113% | 105% | 101% | 102% | 112%
c1cc(OCCN2CCCCC2)cc(-c2n[nH]c3ccc(-c4ncn[nH]4)cc23)c1 | 43.8% | 61.6% | 37.6% | 60.6% | 66% | 44.8% | 36.8% | 63.8% | 79.9% | 6.03% (active)
C=CC(=O)Nc1cc2c(Nc3ccc(F)c(Cl)c3)ncnc2cc1OCCCN1CCOCC1 | -54.4% (active) | 40.2% | -15.2% (active) | 12.1% | 31.2% | -51.7% (active) | -74.6% (active) | 22.9% | 2.4% (active) | 8.89% (active)
Cn1c(=O)c(F)c(Nc2ccc(I)cc2F)c2c(=O)n(C[C@@H](O)CO)cnc21 | 21.5% | 52.5% | 14% | 22.5% | 62.3% | -23.8% (active) | 41.4% | 19.2% | 58.3% | 2.24% (active)
COc1ccc(COc2cc3oc(=O)c4cc(C(C)O)ccc4c3cc2OC)cc1 (stereo not drawn) | 70.8% | 55.4% | 83.8% | 36.9% | 58.4% | 55.2% | 35.1% | 48.6% | 62.4% | 49.3%
O=C(c1c(F)ccc(NS(=O)(=O)N2CC[C@@H](F)C2)c1F)c1c[nH]c2ncc(-c3cnc(C4CC4)nc3)cc12 | 58.6% | 62.3% | 21.6% | 37.7% | 37.3% | 35.7% | 32.5% | 33.8% | 39.8% | 0.255% (active)
COC(=O)[C@H](C)NC(=O)[C@@H](OC)[C@@H]1Cc2cc3cc(OC4CC(OC5CC(O)C(O)C(C)O5)C(O)C(C)O4)c(C)c(O)c3c(O)c2C(=O)[C@H]1OC1CC(OC2CC(OC3CC(C)(O)C(O)C(C)O3)C(O)C(C)O2)C(O)C(C)O1 (stereo partly drawn) | -31.1% (active) | -21.5% (active) | 11.4% | 13% | 7.28% (active) | 3.12% (active) | -26% (active) | 7.05% (active) | -4.86% (active) | -20.5% (active)
S=C(NCc1ccc2c(c1)OCO2)N1CCN(c2ncnc3c2oc2ccccc23)CC1 | 44.1% | 28.7% | 35.3% | 30.7% | 31.8% | 38.1% | 22.6% | 25.6% | 47.5% | 4.16% (active)
O=S1(=O)OC(c2ccc(O)c(Cl)c2)(c2ccc(O)c(Cl)c2)c2ccccc21 | 97.8% | 93.9% | 107% | 99.5% | 101% | 60.6% | 93.4% | 99.1% | 110% | 103%
CN1CCN(c2nc(C3=C(c4c[nH]c5ccccc45)C(=O)NC3=O)c3ccccc3n2)CC1 | 70.1% | 73.8% | 29.2% | 44.3% | 87.5% | 80.7% | 68% | 51.7% | 92.8% | -2.65% (active)
CN1CCC(COc2cnc(-c3cccc(Cn4nc(-c5cccc(C#N)c5)ccc4=O)c3)nc2)CC1 | 62.5% | 92.2% | 88.7% | 45.7% | 52.4% | 72.2% | 25.5% | 48.1% | 61.9% | -60.3% (active)
O=C(N/N=C/c1ccc(Cl)cc1)c1cc(-c2cc3ccccc3o2)nn1-c1ccccc1 | 92% | 91.3% | 96.7% | 97.3% | 106% | -16.5% (active) | 77.9% | 97.9% | 95.1% | 96.1%
CC(C)[C@@H]1CC[C@]2(CO2)[C@@H]2C(=O)OCC(C(=O)O)=C[C@H]21 | -18.4% (active) | 25.5% | 8.82% (active) | 5.26% (active) | 7.86% (active) | -11.9% (active) | -45.8% (active) | 15.5% | 11.6% | 1.78% (active)
Cc1cc(-c2cc(O)ccc2Cl)cc2nnc(Nc3ccc(OCCN4CCCC4)cc3)nc12 | -63.2% (active) | -51.7% (active) | -94.4% (active) | -66.1% (active) | -81.6% (active) | -69.1% (active) | -49.5% (active) | -70.7% (active) | -60.6% (active) | -61.4% (active)
Cc1ccc(C(=O)Nc2ccc(CN3CCN(C)CC3)c(C(F)(F)F)c2)cc1C#Cc1cnc2cccnn12 | -84.8% (active) | -96.8% (active) | -98.8% (active) | -93.6% (active) | -83.3% (active) | -74.1% (active) | -86.6% (active) | -95.1% (active) | -91% (active) | -88.2% (active)
C=CCCCC(=O)CCC(=O)OCC1O[C@@H](O[C@@H]2C(O)[C@@H](OC(C)=O)C(C)O[C@H]2O[C@H](CC=C)CCCCC)C(O)[C@@H](OC(=O)/C(C)=C/C)[C@@H]1OC(=O)/C=C/c1ccccc1 (stereo partly drawn) | 35.3% | 9.34% (active) | 39.6% | 9.18% (active) | 10.6% | 0.347% (active) | 34.8% | 24.6% | 18.9% | -8.37% (active)
COc1ccc(Cl)c(Nc2nc3ccccc3nc2NS(=O)(=O)c2cccc(NC(=O)C(C)(C)N)c2)c1 | 64.5% | 71.4% | 35.1% | 39.4% | 38% | -1.2% (active) | 49% | 32.4% | 16.7% | 21.8%
COc1cnc2c(c1)C(=O)c1c-2n(CCCN2CCC(N)CC2)c(=O)c2cc([N+](=O)[O-])ccc12 | 38.4% | 35.7% | 52.8% | 30.6% | 11.2% | 67.1% | 42.2% | 23% | 36.2% | 58.2%
COc1cc(C2CC(c3ccc(Cl)cc3)=NN2c2ccc(Cl)cc2)cc(OC)c1OC (stereo not drawn) | 97.4% | 88.4% | 91.1% | 100% | 97.1% | 57.7% | 88.9% | 93.9% | 98.8% | 91.4%
CC(=O)C1=C(C)NC(SCc2nnc(-c3ccc(C)cc3)o2)=NC1c1ccc(F)cc1 (stereo not drawn) | 95.2% | 89.6% | 92.8% | 95.2% | 106% | 96.4% | 85.9% | 91.2% | 84.6% | 115%
CC(=Nc1ccccc1)C1=C(O)C(Cc2ccc(O)cc2)NC1=O (stereo not drawn) | 2.24% (active) | 15.5% | 39.6% | 19.8% | – | -10.1% (active) | -27.1% (active) | -27.7% (active) | 9.29% (active) | -71% (active)
Cc1ccc(NC(=O)c2ccc(CN3CCN(C)CC3)cc2)cc1Nc1nc(-c2cccnc2)cs1 | 68% | 38.6% | 90.2% | 60.2% | – | 93.1% | 17.7% | 39.4% | 14.5% | 16.1%
